Screening results as filed in PubChem.
Six1-Eya2 inh = qHTS Assay for Inhibitors of the Six1/Eya2 Interaction; activity change, % (no concentration beside the values); hit rate 0.56% among 360,000; Homeobox protein SIX1 (Homo sapiens) + Protein phosphatase EYA2 (Homo sapiens), …; AlphaScreen GST-Six1/His-Eya2 binding, biochemical; stronger effect = lower value; in the data active = activity change below about -65%; inconclusive = mostly about -30% to -63%; note: % is set by controls: 0 for no effect and ±100 for the full control effect
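AlphaScreen luminescence read after one hour at 37 °C in darkness. Pin-transferred compounds met GST-Six1 and His-Eya2 protein (5X stock 250 nM/500 nM) plus glutathione donor and Ni-chelate acceptor beads (5X, 50 ug/mL).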
BAZ2B block = qHTS Assay for Inhibitors of BAZ2B; AlphaScreen BAZ2B-H3K14Ac peptide displacement; AID 504333, 2011; hit rate 4.4% among 360,000; Bromodomain adjacent to zinc finger domain protein 2B (Homo sapiens), Q9UIF8; Potency, µM (highest dose often 114 µM), inactives show at the highest dose activity change, negative = inhibition, usual class: inhibitors; note: potency is the fitted concentration of half-maximal effect; % is set by controls: 0 for no effect and ±100 for the full control effect; nearly all actives have a fitted effect of over 60% in size
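AlphaScreen displacement: compounds (up to 110uM) incubated 30 min at room temperature with a preformed 50 nM BAZ2B/50 nM biotinylated H3K14Ac peptide complex in PBS pH 7.4 with Tween-20. Donor and acceptor beads at 10 ug/mL final added, 20 min light-protected before reading.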
CtBP-E1A inh = qHTS Assay for Inhibitors of the CtBP/E1A Interaction; CtBP / adenovirus E1A interaction (AlphaScreen); AlphaScreen GST-E1A/His-CtBP binding, 1536-well; stronger effect = lower value; activity change, % (concentration not given with the values); hit rate 0.49% among 340,000; AID 651724, 2012; in the data active = activity change below about -65%; inconclusive = mostly about -30% to -63%; note: % is set by controls: 0 for no effect and ±100 for the full control effect
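AlphaScreen with 125 nM GST-E1A and 125 nM His-CtBP (5X stocks) in Tris pH 8.0, 300 mM NaCl, BSA, Tween 20, TCEP. Compounds preincubated 2 h at 37 deg C, then glutathione donor/nickel acceptor beads added for 1 h at 37 deg C in dark.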
HP1b chromo inh = HTS for Inhibitors of HP1-beta Chromodomain Interactions with Methylated Histone Tails | Potency, µM (doses to about 114 µM), without a hit: at the highest dose activity change, negative = inhibition, most hits filed as inhibitors | AID 540317, 2011 | AlphaScreen HP1-beta / biotin-H3K9me3 peptide binding | Chromobox protein homolog 1 (Homo sapiens), P83916 | hit rate 0.56% among 390,000; note: potency is the fitted concentration of half-maximal effect; nearly all actives have a fitted effect of over 70% in size
Target sequence (P83916 whole entry, looked up): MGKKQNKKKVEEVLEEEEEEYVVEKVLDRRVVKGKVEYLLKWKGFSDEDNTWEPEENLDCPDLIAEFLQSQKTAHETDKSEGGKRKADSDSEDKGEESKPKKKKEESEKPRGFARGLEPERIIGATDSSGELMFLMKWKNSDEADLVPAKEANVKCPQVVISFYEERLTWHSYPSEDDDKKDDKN
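Compound inhibition of the preformed complex between 50 nM HP1-beta and 50 nM biotinylated H3K9me3 peptide was read by AlphaScreen. Buffer was PBS pH 7.4 with 0.01% Tween-20. Incubations ran 30 min at room temperature, with 10 ug/mL donor/acceptor beads.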
G9a inh = qHTS Assay for Inhibitors of Histone Lysine Methyltransferase G9a; G9a H3K9 monomethylation, AlphaScreen, 2 h; Potency, µM (titrated, usually from 102 µM), for the others: at the top dose activity, negative = inhibition, most hits filed as inhibitors; hit rate 8.8% among 350,000; AID 504332, 2011; note: potency is the fitted concentration of half-maximal effect; % is set by controls: 0 for no effect and ±100 for the full control effect; nearly all actives have a fitted effect of over 75% in size
Target sequence (Q96KQ7 913-1193 limits assumed): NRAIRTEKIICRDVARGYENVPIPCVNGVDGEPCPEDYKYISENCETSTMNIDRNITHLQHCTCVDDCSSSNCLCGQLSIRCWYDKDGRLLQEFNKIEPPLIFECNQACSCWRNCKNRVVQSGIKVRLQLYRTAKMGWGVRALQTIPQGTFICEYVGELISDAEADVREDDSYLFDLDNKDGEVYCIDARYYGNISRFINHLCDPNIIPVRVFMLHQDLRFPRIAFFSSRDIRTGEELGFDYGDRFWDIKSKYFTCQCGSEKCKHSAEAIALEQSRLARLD
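Methyltransferase reactions run at room temperature for 2 h (20 nM enzyme, 500 nM biotin-H3K9 peptide, 20 uM SAM) after a 15 min compound preincubation; product detected by AlphaScreen beads and anti-H3K9me1 antibody.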
JMJD2A Tudor = qHTS Assay for Inhibitors of JMJD2A-Tudor Domain; Lysine-specific demethylase 4A (Homo sapiens), O75164; AlphaScreen JMJD2A-Tudor / H3K4me3 peptide binding; Potency, µM (top dose mostly 114 µM), for inactives: at the top dose activity change, negative = inhibition, usual class: inhibitors; hit rate 4.4% among 390,000; note: potency is the fitted concentration of half-maximal effect; % is set by controls: 0 for no effect and ±100 for the full control effect; nearly all actives have a fitted effect of over 50% in size
Starred values were filed as active, the others as inactive; ? = inconclusive; nt = no result given; [ ] = dose if it differs, or a comment. A selection: hits, their analogues and other compounds. The true share with any hit is near 10%. Unless noted, calls come from the whole dose curve; as a rule, active = well fitted inhibition curve with a large enough effect; inconclusive = small, poorly fitted or top-dose-only effect; inactive = no such curve, though single readings can be large or run the other way.

SMILES	Six1-Eya2 inh	BAZ2B block	CtBP-E1A inh	HP1b chromo inh	G9a inh	JMJD2A Tudor
Cc1ccc(C(=O)OCC(=O)c2ccc(CC(=O)N3CCOCC3)s2)c(C)c1	-18.4	50.1µM*	1.7	-36.4%	44.7µM*	12.6µM*
Cc1oc2c(C)c3oc(=O)c(CC(=O)N4CCCCC4)c(C)c3cc2c1C	nt	-3.6%	nt	34.2%	-5.7%[59 µM]	-17.6%
CC(C)c1ccc(N2C(=O)/C(=C/N(C)C)SC2=S)cc1	?	44.7µM*	nt	?	50.1µM*	44.7µM*
Nc1ccn(-c2ccc(Cl)cc2)c(=O)c1	5.4	4.6%	-1.7	6.0%	0.1%	-9.2%
COCCn1c(C)cc(O)c(C(c2ccccc2OC)N2CCCCC2)c1=O (configuration not stated)	nt	0.7%	nt	33.0%[57 µM]	5.6%[59 µM]	-12.3%
CN1CCN(/N=C/c2ccc(-c3ccccc3)cc2)CC1	?	22.1%	?	?	70.8µM*	39.8µM*
CCC(=O)C1=C(c2ccc(OC)c(OC)c2)N(C(=O)CC)n2c(CC)nnc2S1	nt	-23.0%	nt	37.9%	17.0%[59 µM]	-12.3%
Clc1cccc(CN2CCc3c([nH]c4ccccc34)C2)c1Cl	-10.6	22.4µM*	nt	?	50.1µM*	22.4µM*
O=S(=O)(Nc1nc2ccccc2nc1N1CCc2ccccc2C1)c1ccc(Br)cc1	?	-7.9%	-15.5	53.6%	8.91µM*	0.3%
C[n+]1ccc(/C=C/c2ccccc2O)c2ccccc21	1.0	?	18.6	-18.5%	25.1µM*	?
CCOC(=O)c1c(C)[nH]c(CCC(=O)NCCCN2CCN(c3ccccc3F)CC2)c1C	nt	-27.6%	nt	9.5%[57 µM]	-6.6%[59 µM]	?
COc1ccc(C)cc1NC(=O)CSCc1cc(=O)n2c(C)csc2n1	7.6	79.4µM*	1.2	44.6%	-3.1%	0.0%
COCCN(CC(=O)NCc1ccc2c(c1)OCO2)C(=O)CCC(=O)Nc1nccs1	-0.3	9.3%	4.0	65.7%	3.9%[59 µM]	13.9%
CC(=O)Nc1ccc(Br)c2ccccc12	7.8	-33.5%	-7.2	32.8%	-0.5%	-17.4%
CCN(CC)c1ccc(C(=O)NCc2ccc3c(c2)CCN3C(=O)c2ccccc2)cc1	nt	-12.8%	nt	15.6%	-10.9%[59 µM]	-16.0%
COc1ccc(N2CCN(C(=O)c3cc4c(=O)oc5ccc(C)cc5c4s3)CC2)cc1	nt	-3.9%	nt	28.8%	-3.3%[59 µM]	-8.4%
COc1ccc2oc(C(=O)NCc3cc(OC)c(OC)cc3OC)c(C)c2c1	-14.9	?	-24.5	?	?	35.5µM*
COCCSc1ccccc1C(=O)Nc1ccncc1	6.2	1.9%	4.2	11.0%	?	-0.6%
O=C(CNCC1CCCO1)N1CCCc2ccccc21 (configuration not stated)	6.7	56.2µM*	1.2	?	?	3.98µM*
Cc1ccc(-c2nc(-c3cc4cccc(OCc5ccccc5F)c4oc3=O)no2)cc1	nt	1.9%	nt	1.5%	0.7%[59 µM]	-11.3%
CCOc1ccc(C(=O)c2cn(CC(=O)Nc3cc(OC)cc(OC)c3)c3ccc(F)cc3c2=O)cc1	nt	89.1µM*	nt	25.8%	?	-33.4%
O=C1N(Cc2cccc(Cl)c2)C[C@@H]2C[C@@H](c3ccccn3)N3CCC[C@@]123	-3.2	79.4µM*	-0.5	18.0%	25.1µM*	-24.6%
NC(=O)c1cccnc1Oc1cccc(Cl)c1	8.5	15.7%	2.0	?	1.3%[12.7 µM]	20µM*
O=C(CSc1nncn1-c1ccccc1)Nc1ccc(N2CCOCC2)cc1	-2.1	-5.7%	-4.9	-12.3%	nt	10µM*
CCc1cccc(C)c1NC(=O)Cn1nc(C)c2nn(-c3ccc(Cl)cc3)c(C)c2c1=O	nt	1.6%	nt	27.3%[57 µM]	-0.6%[59 µM]	-9.4%
SMILES	Six1-Eya2 inh	BAZ2B block	CtBP-E1A inh	HP1b chromo inh	G9a inh	JMJD2A Tudor
Oc1cccc(Nc2ccccc2)c1	2.4	?	-10.9	-9.5%	-4.4%[0.501 µM]	-31.0%
COc1cc(NS(=O)(=O)c2ccc(Nc3nc(-c4ccccn4)cs3)cc2)nc(OC)n1	-79.5*	?	-76.1*	2.6%	-33.9%	?
CN1CCN(Cc2ccc(OCc3ccccc3)cc2)CC1	-2.3	-30.1%	0.5	34.0%	6.5%[59 µM]	-21.8%
CCOc1cc(C(=O)OCC(=O)Nc2ncc(Cl)c(C)c2Cl)ccc1OCC(=O)N1CCOCC1	-2.4	4.3%	2.9	12.9%	44.7µM*	-12.9%
Cc1cccc(NC(=O)Cn2nc(C)c3nn(-c4ccc(Cl)cc4)c(C)c3c2=O)c1C	nt	2.1%	nt	26.9%[57 µM]	1.8%[59 µM]	-13.6%
CCCCCCCCCCOC(=O)NC1CCS(=O)(=O)C1 (configuration not stated)	3.1	-0.3%	-9.1	47.1%	21.8%	6.2%
COC(=O)C1CCN(C(=O)c2cc(-c3ccco3)nc3ccccc23)CC1	-29.7	nt	nt	?	nt	28.2µM*
C[C@H](NC(=O)[C@@H]1Cc2ccccc2CN1)C(=O)NC1CCCCC1	9.6	-23.6%	-5.3	22.3%	79.4µM*	-13.6%
C=CCNc1nnc(-c2cccc3ccccc23)o1	nt	nt	nt	nt	nt	11.2µM*
COc1ccc(S(=O)(=O)Nc2cccc3ccccc23)cc1	nt	nt	nt	21.6%	nt	-23.3%
COC(=O)c1ccc(N/N=C/c2cc([N+](=O)[O-])cc(OC)c2O)cc1	-2.9	-16.0%	4.3	29.0%	?	-18.2%
COc1cccc(CN2CCCC(N3CCc4ccccc4C3)C2)c1O (configuration not stated)	-0.4	-22.4%	-2.7	13.3%	?	-20.5%
CSc1nc2ncnc(N)c2[nH]1	-15.1	-26.6%	-2.4	7.4%	44.7µM*	79.4µM*
Oc1ccccc1C1=Nc2ncnn2C(c2ccc(F)cc2)C1 (configuration not stated)	3.5	56.2µM*	-1.9	33.1%	25.1µM*	-20.0%
